Screening results from PubChem.
PNC inhibitor = inhibitors of perinucleolar compartment assembly; PC3M PTB-GFP, PNC prevalence imaging, 16 h; stronger effect = lower value; activity change (PNC), negative = inhibition, % at 10 µM; actives 3.1% (n = 140,000);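 active = readout at or below -70, meaning at least 70% loss of cells showing the perinucleolar compartment, a nuclear body marking cancer cells; inconclusive = readout between -30 and a set limit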;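 also: plate controls were DMSO wells for no effect and camptothecin positive control wells for full effect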
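PC3M cells stably expressing PTB-GFP, 750–1000 cells/well, treated 16 h at 37 °C with compound (23 nl of library stock), in duplicate. After paraformaldehyde fixation and Hoechst stain, imaged at 20x; PNC prevalence scored by image analysis.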
HPGD inh = inhibitors of human 15-hydroxyprostaglandin dehydrogenase (HPGD) | actives 4.3% (n = 150,000) | purified HPGD, NADH fluorescence kinetic, PGE2 substrate | Potency, µM, for inactives: at the highest dose activity change, negative = inhibition, actives largely listed as inhibitors | AID 894 | P15428; also: potency is read from the fitted curve at half-maximal effect
Target sequence (P15428 whole entry, looked up): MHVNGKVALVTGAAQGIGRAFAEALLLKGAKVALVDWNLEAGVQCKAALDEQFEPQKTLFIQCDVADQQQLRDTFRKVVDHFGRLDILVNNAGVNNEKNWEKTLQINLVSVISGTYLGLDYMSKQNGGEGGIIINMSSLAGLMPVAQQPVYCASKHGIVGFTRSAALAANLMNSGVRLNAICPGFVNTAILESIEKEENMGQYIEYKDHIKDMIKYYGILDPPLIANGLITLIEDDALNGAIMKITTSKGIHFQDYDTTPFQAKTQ
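NADH formation kinetics: reaction with 30 uM PGE2 and 1 mM NAD+ (final), 20 nM enzyme, Tris-HCl pH 8 with Tween 20, after 15 min compound preincubation at room temperature. Fluorescence change, last versus first of five reads.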
ALDH1A1 inh = ALDH1A1 (human) enzyme inhibition; Purified ALDH1A1, NADH fluorescence, propionaldehyde substrate; Potency, µM (top dose mostly 75.3 µM), for inactives: at the top dose activity, negative = inhibition, hits mostly inhibitors; actives 7.3% (n = 220,000); AID 1030;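 also: potency is read from the fitted curve at half-maximal effect; plate controls were no enzyme wells and a reference inhibitor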
* hit, by the source's call; ? = inconclusive; . = no result given; [ ] = another dose, or the depositor's remark. Sampled rows, rich in hits. Any-hit rate of the full collection: about 11%. Unless noted, calls follow the shape of the dose curve; as a rule, active = well fitted inhibition curve with a large enough effect (not every such curve was filed as active); inconclusive = small, poorly fitted or top-dose-only effect, or another doubt; inactive = no such curve, though single readings can be large or run the other way. Unless noted, % is scaled to controls: 0 for no effect and ±100 for the full control effect.

SMILES	PNC inhibitor	HPGD inh	ALDH1A1 inh
COc1ccc(N2C(=O)CC(SCCc3nc4ccccc4[nH]3)C2=O)cc1 (stereo not given)	-7	-6%	-11%
CCOC(=O)N1CCN(C(=O)CCCCn2c(=S)[nH]c3ccsc3c2=O)CC1	.	.	-1%
C=CCN1C(=O)N/C(=C/c2ccccc2OCC(=O)Nc2ccc(F)cc2)C1=O	38	?	?
O=C(N/N=C\c1cccc(OC(=O)c2ccco2)c1)c1ccc2c(c1)OCO2	?	-10%	4%
COc1ccc(NC(=O)CSc2ccc(F)cc2)cc1S(=O)(=O)N1CCCCC1	3	-2%	15µM*
Cc1cc(NC(=S)NC(=O)c2ccccc2)ccc1-c1cc2ccccc2oc1=O	-15	-5%	8.9µM*
CCCCOC(=O)C1=C(C)NC2(O)c3ccccc3C(=O)C12O (stereo not given)	8	-9%	8.9µM*
COc1ccc(C(=O)CN2CCN(S(=O)(=O)c3cccc([N+](=O)[O-])c3)CC2)cc1OC	?	?	20µM*
CCOc1ccc(NC(=O)CNc2ccc(C)cc2Cl)cc1	39	-12%	3%
O=c1cc(N2CCCCC2)c(-c2ccccc2)nn1Cc1ccccc1	.	.	16µM*
CCOC(=O)c1sc(/N=C/N(C)C)c(C(=O)OCC)c1C	-82*	-12%	1%
O=C(NCc1ccccc1)c1ccc(Cl)cc1[N+](=O)[O-]	35	13µM*	7%
O=C(Nc1ccccc1)N1CC2(CCN(C(=O)c3cccc(F)c3)CC2)C1	.	-5%	-7%
CC(C)c1cc(C(F)(F)F)nc(NNc2nc(C(C)C)cc(C(F)(F)F)n2)n1	.	-5%	15%[13.5 µM]
Cc1sc(NC(=O)c2cccs2)c(C(=O)OC(C)C)c1C	-100*	?	?
CC(C)(C)[C@H]1C=C(C(=O)NC2CC2)O[C@@H](OCCCCO)C1	.	.	-11%
O=C(CP(=O)(O)CC(=O)c1ccccc1)c1ccccc1	.	.	8%
CCOC(=O)Cn1nc(-c2ccc(Cl)cc2)ccc1=O	6	-7%	14%
CNC(=O)COC(=O)/C=C/c1c(C)nn(-c2ccccc2)c1C	20	-11%	-1%
CC(NS(=O)(=O)c1ccc(Cl)cc1)C(=O)NCc1ccco1 (stereo not given)	?	-8%	-3%
CCC(C)C(=O)Nc1ccc(OC)cc1OC (stereo not given)	-20	0%	8%
CCOc1ccccc1OCC(=O)NCc1ccco1	16	-20%	?
O=C(c1cc2nc(-c3ccco3)cc(C(F)(F)F)n2n1)N1CCCc2ccccc21	?	?	18µM*
O=C1CCC=C1C(O)c1ccccc1 (stereo not given)	.	-13%	1%
CCOc1ccc(S(=O)(=O)N2CCCCC2)c2ccccc12	42	-29%	32µM*
SMILES	PNC inhibitor	HPGD inh	ALDH1A1 inh
CC(=O)NC(=O)c1ccc(-c2ccc(Cl)cc2)o1	26	?	?
Clc1ccccc1-c1ccc2ncnc(N3CCNCC3)c2c1	.	.	11%
CC(C)COC(=O)NCC12C=CC(O1)C1C(=O)N(c3ccc(Cl)cc3)C(=O)C12 (stereo not given)	-27	18µM*	0.56µM*
CCCCC/C=C\C/C=C\C[C@H](O)/C=C/C=C\CCCC(=O)O	.	-2%	0%
Cc1ccc(NC2c3ncccc3C(=O)N2Cc2ccc(F)cc2)cc1 (stereo not given)	4	-13%	-4%
CC(C)c1ccc2nc(N)sc2c1	.	.	7%
N#C/C(=C\c1ccco1)C(=O)Nc1ccc(S(N)(=O)=O)cc1	.	.	8%
O=C1C2C3C=CC(c4ccccc4)(C2C(=O)N1c1cccc(Cl)c1)C1C(=O)N(c2cccc(Cl)c2)C(=O)C31 (stereo not given)	18	-17%	?
CCCCOc1ccc(CSc2nnc(C)n2N)cc1[N+](=O)[O-]	.	.	1%
CNc1nc(SCc2ccc(C)cc2)nc2c1CCCC2	91	?	6.3µM*
COc1ccc(CNC(=O)C/C(C)=N/NC(=O)COc2ccc(C)cc2Br)cc1	.	.	10µM*
CC1(C)CC2CC(C)(CN2C(=O)COC(=O)c2n[nH]c(=O)c3ccccc23)C1 (stereo not given)	-26	-6%	?
Cc1[nH]n(C(N)=S)c(=O)c1C(c1ccccc1)C(C#N)C#N (stereo not given)	24	-9%	32µM*
CCOC(=O)c1cc(C(=O)OCC)c(=O)[nH]c1C	16	-28%	?
CCN(CC)S(=O)(=O)c1ccc(OC)c(NC(=O)CSc2ccccc2)c1	35	-15%	-11%
CCn1c(-c2csc3c2CCC(C)C3)n[nH]c1=S (stereo not given)	-22	-29%	?
C=C(C)C1CC=C(C)C(OC(C)=O)C1 (stereo not given)	.	-2%	-3%
Cc1ccc(CSc2nnc3ccc(-c4ccncc4)nn23)cc1	.	.	0%
Cc1ccc(C)c(C(=O)COC(=O)c2ccc(Br)o2)c1	-10	1%	-4%
COc1ccc(S(=O)(=O)NNC(=O)C(=O)NNc2ccccn2)cc1	.	.	0%
O=C(CSc1ncnc2ccccc12)c1cccs1	.	.	11µM*
CCOC(=O)Cc1csc(NC(=O)CSc2nc3sc(C(=O)O)c(C)c3c(=O)[nH]2)n1	26	?	-7%
CCOC(=O)c1c(NC(=O)CN2CCN(C(=O)c3ccco3)CC2)sc(C(N)=O)c1C	.	.	-3%
O=[N+]([O-])c1ccc(O)c(/C=N/n2cnc3ccccc32)c1	-18	14µM*	?
Cc1noc2ncnc(Oc3ccc(Cl)cc3Cl)c12	.	.	12%
SMILES	PNC inhibitor	HPGD inh	ALDH1A1 inh
Cc1c(C(=O)N2CCCC(C)C2)sc2ncnc(N3CCCCC3C)c12 (stereo not given)	.	.	13µM*
Cc1c(C(=O)OCc2ccccc2)[nH]c2c1C(=O)CC(c1ccco1)C2 (stereo not given)	-82*	-28%	8.9µM*
CCCNS(=O)(=O)c1ccc(OCC(=O)Nc2ccccc2F)cc1	-112*	0%	10%
COC(=O)CC1C(=O)NCCN1C(=S)NC(=O)C(c1ccccc1)c1ccccc1 (stereo not given)	15	-2%	-8%
Clc1ccc2c(N3CCC(CCC4CCN(c5ncnc6cc(Cl)ccc56)CC4)CC3)ncnc2c1	.	-4%	-6%[13.5 µM]
CC(C)(O)C(=O)O	.	-10%	?
CCOC(=O)c1sc2nc3c(SCC(=O)O)cc(C(=O)c4ccccc4O)cn3c(=O)c2c1C	.	.	1%
N#CCCn1c(=O)cnc2cnc(Oc3ccccc3)nc21	.	.	-2%
COC(=O)CC1C(=O)NCCN1C(=O)CSc1nnnn1-c1ccc(OC)cc1 (stereo not given)	.	.	6%
Cn1c(=O)c2c(=O)cc(NNC(=O)CC#N)[nH]c2n(C)c1=O	.	.	1%
Cc1ccc(Cl)cc1NC(=O)c1cnn2c1NC(c1ccco1)CC2C(F)(F)F (stereo not given)	-11	-21%	?
COC(=O)[C@H](COC(C)(C)C)NC(=O)O[C@@H]1Cc2cc(Br)ccc2O[C@H]1c1cccc(OC)c1	.	-4%	16%
O=C(Nc1nc2ccccc2[nH]1)c1ccc(Br)o1	.	.	3%
CN1CCN(c2oc(-c3ccco3)nc2S(=O)(=O)c2ccccc2)CC1	4	-16%	28µM*
C[C@]12C=CC(=O)C=C1CC[C@@H]1[C@H]3C[C@@H](O)[C@](O)(C(=O)CO)[C@@]3(C)C[C@H](O)[C@]12F	.	-15%	7%[20.9 µM]
O=C(c1ccc(Cn2cc(Cl)cn2)o1)N1CCN(Cc2ccc3c(c2)OCO3)CC1	-107*	.	?
Cc1nc2oc(C(=O)c3ccccc3)c(N)c2c2c1COC(C)(C)C2	-14	-12%	14µM*
